# An excerpt weighted towards active compounds, which were near 28% of everything screened.
# Pyk2 oligo antag = antagonists of human Pyk2 oligomerization; Q293 cells, Pyk2 FERM NanoBiT luminescence; active compounds read low; z-score (the deposit names both 25 µM and 10 µM); actives 0.83% (n = 99,000); AID 1347419;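 active means Z-score of -3 or lower, scaled per plate to the spread of control and sample wells; inactive means z-score above -3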;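 further: negative z-score means lost luminescence so less FERM oligomerization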
# Target sequence (Q14289 whole entry, looked up): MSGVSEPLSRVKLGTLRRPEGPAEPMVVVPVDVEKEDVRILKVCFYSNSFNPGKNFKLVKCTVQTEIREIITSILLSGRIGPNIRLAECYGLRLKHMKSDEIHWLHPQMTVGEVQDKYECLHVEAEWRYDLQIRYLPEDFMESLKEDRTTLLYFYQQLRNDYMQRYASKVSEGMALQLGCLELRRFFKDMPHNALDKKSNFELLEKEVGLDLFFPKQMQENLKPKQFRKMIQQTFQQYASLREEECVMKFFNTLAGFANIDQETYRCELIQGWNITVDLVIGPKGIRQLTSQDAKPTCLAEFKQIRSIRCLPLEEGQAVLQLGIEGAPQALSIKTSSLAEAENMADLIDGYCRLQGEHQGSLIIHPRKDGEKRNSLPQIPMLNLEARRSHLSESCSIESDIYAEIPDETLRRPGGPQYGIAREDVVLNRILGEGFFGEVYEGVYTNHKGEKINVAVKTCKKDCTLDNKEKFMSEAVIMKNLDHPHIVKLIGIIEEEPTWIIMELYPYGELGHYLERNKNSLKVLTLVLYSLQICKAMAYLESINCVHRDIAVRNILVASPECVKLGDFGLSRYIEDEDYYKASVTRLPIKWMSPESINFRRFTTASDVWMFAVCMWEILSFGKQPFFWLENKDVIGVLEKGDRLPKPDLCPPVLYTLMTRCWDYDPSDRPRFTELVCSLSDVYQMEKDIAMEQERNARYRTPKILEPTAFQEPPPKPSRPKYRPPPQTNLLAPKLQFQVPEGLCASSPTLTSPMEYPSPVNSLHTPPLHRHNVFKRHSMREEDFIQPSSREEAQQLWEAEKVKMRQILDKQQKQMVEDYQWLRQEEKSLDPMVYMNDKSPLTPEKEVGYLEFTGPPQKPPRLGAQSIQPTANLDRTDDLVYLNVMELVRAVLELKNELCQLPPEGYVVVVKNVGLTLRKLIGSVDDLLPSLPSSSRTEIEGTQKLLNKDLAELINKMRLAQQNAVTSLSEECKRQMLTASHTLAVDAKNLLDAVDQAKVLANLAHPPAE
# CYP2C19 activ = activators of human cytochrome P450 2C19; P33261; recombinant CYP2C19, luciferin-H EGE luminescence; active compounds read high; 0 = fully inhibited enzyme, 1 = untreated enzyme; activation factor at 5 µM; 96,000 tested, under 10 active;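 active means activation factor of at least 2 at 5 µM in the primary screen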;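 further: 0 = wells with 2.5 mM tranylcypromine and 1 = vehicle-only wells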
# CYP2C9 activ = increases human cytochrome P450 2C9 activity. recombinant CYP2C9, luciferin-H conversion, luminescence; active compounds read high; factor 1 = untreated enzyme, 0 = blocked. activation factor at 5 µM. actives 1.4% (n = 96,000);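 active means activation factor of 2 or more for CYP2C9 at a 5 µM dose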;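 further: 0 = sulfaphenazole-blocked wells and 1 = vehicle-only wells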
# CYP2C19 inh = inhibitors of human CYP2C19 | P33261 | inhibition, % at 5 µM | actives 21% (n = 96,000) | CYP2C19 Supersomes, luciferin-H EGE luminescence, 30 min;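 active means CYP2C19 inhibition above a set limit at 5 µM in the primary screen, cut at about 50% in these data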;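 further: plate controls were negative control wells for no effect and 2.5 mM tranylcypromine positive control for full effect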
# CYP2C9 inhib = inhibitors of human CYP2C9; P11712; CYP2C9 Supersomes, luciferin-H conversion, luminescence; inhibition, % at 5 µM; actives 20% (n = 96,000);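 active means blocking of liver enzyme CYP2C9 beyond about 50% at 5 µM, limit read from the data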
# Numbers without * were called inactive; x = not tested or not shown.
SMILES,Pyk2 oligo antag,CYP2C19 activ,CYP2C9 activ,CYP2C19 inh,CYP2C9 inhib
COC(=O)CN1C(=O)Nc2ccc(Br)cc2C1c1ccccc1Cl (stereo not drawn),-1.5,0.6,0.8,43.7,24.9
COCC(C)n1c(SCC(=O)NCCC2=CCCCC2)nc2ccccc2c1=O (stereo not drawn),-0.32,0.2,0.1,84.2*,86.7*
COCC(=O)Nc1cc(C(=O)Nc2cccc(C)c2C)ccc1Cl,1.01,1,0.4,0.0,58.5*
CCOC(=O)Cc1csc(NC(=O)CCN2C(=O)c3ccccc3C2=O)n1,0.36,0.3,0.2,69.0*,76.0*
O=C(NCc1cccs1)c1cc(C2CC2)on1,x,0.5,0.9,45.4,6.4
CCN(CC)C(=O)c1ccc(COc2ccccc2Br)o1,0.44,0.6,1.2,39.5,-15.3
CC(C)CNC(=O)c1cccc(NC(=O)Cc2ccc(Br)cc2)c1,-0.05,x,x,x,x
COc1ccc(/C=N/NC(=O)c2ccn[nH]2)cc1COc1ccc(Cl)cc1Cl,-2.52,0.8,0.6,21.6,39.5
CS(=O)(=O)N1Cc2ccccc2CC1C(=O)Nc1ccccc1C(N)=O (stereo not drawn),0.33,0.9,0.9,5.0,9.0
c1ccc(C(c2ccccc2)N2CCN(c3nc4ccccc4n4cnnc34)CC2)cc1,x,1.1,0.9,-12.3,12.2
CCNS(=O)(=O)c1ccc(NC(=O)c2ccccc2)cc1,-0.19,0.9,0.8,12.9,24.2
CCN1C(=O)c2cccc3c(NS(=O)(=O)c4ccc(NC(C)=O)cc4)ccc1c23,-0.99,0,0.1,99.2*,85.6*
Cn1c(Cc2csc(N)n2)nnc1SCC(=O)NCc1ccccc1,0.09,0.9,1,8.5,2.0
O=C1C2C(C(=O)N1Cc1ccco1)C1C=CC2C12CC2 (stereo not drawn),0.9,0.9,1.1,12.5,-9.2
CCN(C(=O)c1coc(=O)c(Br)c1)c1ccc2c(c1)OCO2,1.07,0.4,0.4,58.8*,61.6*
Nc1c(C(=O)NCc2ccc(F)cc2)c2nc3ccccc3nc2n1CCCN1CCOCC1,0.22,0.6,0.8,35.7,20.2
Cc1cc(C(F)(F)F)n(-c2nc(C(=O)Nc3ccccc3Oc3ccccc3)cs2)n1,x,0.9,0.6,5.4,40.7
CC1=CCC(C(=O)O)(C(=O)N/N=C/c2cccs2)C(c2ccc(Cl)cc2)C1 (stereo not drawn),-1.26,1,0.6,1.3,44.4
Cc1cc(C)n(CC(O)CN2c3ccccc3Sc3ccccc32)n1 (stereo not drawn),-1.51,0.3,0.7,66.1*,32.9
COC(=O)COc1ccc(S(=O)(=O)NCCC2=CCCCC2)cc1Cl,1.26,0,0.7,96.9*,29.0
Cn1c(Cl)c(C(=O)Nc2ccc(Cl)cc2)c2ccccc21,0.75,0.8,1,19.6,-1.8
COc1ccc(-c2c(C)nn3c(N4CCN(Cc5ccccc5)CC4)cc(C)nc23)cc1OC,x,0.3,0.2,67.8*,84.9*
O=C(CCc1c[nH]c2ccccc12)NCc1ccc2c(c1)OCO2,0.63,0.1,0.8,91.8*,19.0
Cn1c(SCC(=O)NCc2ccccc2)nc2ccccc21,0.12,0.6,4.5*,39.9,-345.3
CCC1(C)Cc2c(sc3nnn(CC(=O)Nc4ccccc4C)c(=O)c23)CO1 (stereo not drawn),0.73,0.2,0.5,83.6*,49.5
SMILES,Pyk2 oligo antag,CYP2C19 activ,CYP2C9 activ,CYP2C19 inh,CYP2C9 inhib
Cc1ccc(S(=O)(=O)N2C=CC(C(F)(F)F)=NCC2)cc1,0.39,0.7,0.9,32.3,6.5
CC1(C)CC(=O)C(C=NC(CCC(N)=O)C(=O)O)=C(O)C1 (stereo not drawn),0.91,1.1,1,-10.2,0.5
Cc1cc(=O)[nH]c(S/C=C/c2ccccc2)n1,0.6,0.8,0.6,17.1,36.2
Cc1ccc(C)c(Cn2nnc3c(=O)[nH]c(C4CCCN(C(=O)CC(C)C)C4)nc32)c1 (stereo not drawn),-1.02,0.4,0.2,60.9*,78.6*
CCOc1ccccc1C(=O)N(CCC(=O)OC)c1ccccn1,0.51,0.5,0.9,53.2*,11.0
Cn1c(Cn2nnc3ccccc32)nnc1SCC(=O)c1ccc(F)cc1,3.35,1.1,0.9,-6.6,5.2
O=C(NCC1CCCCC1)C1CCCN(C(=O)NC2CCCCC2)C1 (stereo not drawn),1.14,0.9,0.8,5.9,15.6
CCn1cc(Br)c(C(=O)Nc2cccc(SC)c2)n1,0.42,0.2,0.6,81.1*,38.1
O=C(CCCOc1ccc(Cl)cc1)N1CCOCC1,0.75,0.1,1,87.4*,0.8
CCCn1nc2cc(C(=O)NCc3ccc(C)cc3)ccc2c1OC,x,1,0.9,2.6,7.0
O=C(Cn1c(=O)oc2cc(S(=O)(=O)NCc3ccccc3)ccc21)NCc1ccco1,x,1,0.4,1.6,61.1*
CCOC(=O)C1=C(CSCC(=O)OC)NC(=O)NC1c1cc(C)ccc1C (stereo not drawn),-1.42,0.5,0.7,47.7,35.0
Cc1ccc(S(=O)(=O)N2CCC(C(=O)Nc3ccc4c(c3)COC4=O)CC2)cc1,-0.89,1.1,1.4,-9.3,-37.2
Cc1nnc(SCc2ccccc2)nc1/C=C/NOCc1ccc(Cl)cc1Cl,1.28,0.2,0.1,79.0*,88.3*
COc1ccc(S(=O)(=O)Nc2ccccc2C(=O)NC(C)C)cc1OC,-0.57,0.2,1.5,80.9*,-54.1
O=C(CCN1C(=O)C2C3C=CC(C3)C2C1=O)NCCc1ccccc1 (stereo not drawn),1.74,0.8,0.9,15.3,11.3
CCNC(=O)C1CCN(S(=O)(=O)c2ccc(F)cc2)CC1,-0.11,1,1.1,3.3,-14.2
Cc1ccc(S(=O)(=O)CCC(=O)Nc2ccc3c(c2)OCO3)cc1,0.71,1,0.1,0.6,93.6*
CCN(CC)S(=O)(=O)c1cccc2cccnc12,-0.02,0.7,4.8*,33.8,-378.8
O=C1N(Cc2ccccc2F)c2ccccc2C12OCCCO2,0.51,0.4,1.4,57.3*,-38.8
CN(C)c1ccc(C2CC(=O)NC3=C2C(=O)CC(C)(C)C3)cc1 (stereo not drawn),0.8,0.4,0.9,61.4*,7.8
O=C1C2C3C=CC(CC3)C2C(=O)N1/N=C/c1ccc(O)cc1 (stereo not drawn),-0.72,0.7,2*,27.8,-95.9
CCOc1ccccc1N(C(=O)Cn1nnnc1-c1ccc(C)o1)C(CC)C(=O)NC(C)(C)C (stereo not drawn),-1.02,x,x,x,x
CN(C)c1cccc(C(=O)Nc2cccc(F)c2)c1,0.05,0.6,0.9,43.3,6.6
Cc1ccc(N(C(C)C(=O)Nc2ccc(S(=O)(=O)N3CCOCC3)cc2)S(C)(=O)=O)cc1C (stereo not drawn),1.96,0.6,0.1,36.1,89.2*
CN(C)Cc1cc(C(C)(C)c2cc(CN(C)C)c(O)c(CN(C)C)c2)cc(CN(C)C)c1O,-0.79,x,x,x,x
CC(C)OC(=O)C1C2C=CC3(CN(Cc4cccs4)C(=O)C13)O2 (stereo not drawn),0.73,0.8,0.9,25.0,8.4
Cc1ccc(O)c(CC(C)C)n1,0.38,1,1,-0.9,-0.4
